About 83,000 compounds went through this panel and 20% of them were active in at least one assay; those are over-represented in the sample as a whole.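 Step 1: grow cells in 96-well plates. Step 2: add test compound at a single concentration. Step 3: incubate 48 h. Step 4: record percent growth.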 A number with no mark means an inactive call. Activity calls are given as the source filed them. Rule for the calls: active = growth percent below 10; inactive = the rest.
Columns and labels:
Test in all cases: NCI-60 one-dose screen, 48 h (100 = growth as untreated, 0 = no growth, -100 = all killed)
Details in all cases: 10 µM unless noted
[1] = test system: DU-145 prostate
[2] = test system: K-562 leukemia
[3] = test system: MALME-3M melanoma
[4] = test system: MDA-MB-231 breast
[5] = test system: RXF 393 renal
[6] = test system: SF-268 CNS
[7] = test system: SF-295 CNS
[8] = test system: SF-539 CNS
[9] = test system: UACC-257 melanoma
[10] = test system: M14 melanoma
[11] = test system: HCT-15 colon
[12] = test system: HT29 colon
[13] = test system: SNB-75 CNS
[14] = test system: U251 CNS
[15] = test system: SK-MEL-5 melanoma
[16] = test system: UACC-62 melanoma
[17] = test system: LOX IMVI melanoma
[18] = test system: SK-MEL-28 melanoma
[19] = test system: SNB-19 CNS
[20] = test system: PC-3 prostate

Structure (SMILES)	growth [1]	growth [2]	growth [3]	growth [4]	growth [5]	growth [6]	growth [7]	growth [8]	growth [9]	growth [10]	growth [11]	growth [12]	growth [13]	growth [14]	growth [15]	growth [16]	growth [17]	growth [18]	growth [19]	growth [20]
CC[C@H](CO)Nc1nc(NCc2ccccc2)n2ncc(C(C)C)c2n1	7.53% (active)	2.92% (active)	-17% (active)	8.97% (active)	-13.9% (active)	5.86% (active)	0.519% (active)	-46% (active)	24.2%	8.94% (active)	2.45% (active)	3.07% (active)	-73.4% (active)	5.23% (active)	-17.6% (active)	-41.8% (active)	4.45% (active)	-16.9% (active)		
Oc1ccccc1N=Cc1c(O)ccc2ccccc12	82.3%	80.3%	82.9%	57%	79.2%	78.4%	53.9%	80%	93.2%	62.7%	77.8%	82.9%	69.8%	83.3%	77.3%	63.8%	61.7%	113%		
COc1ccc2c(c1)C(=O)/C(=C/c1cccc(OCC(=O)Nc3nc4c(s3)CCCC4)c1)O2	32.9%	-46.8% (active)	-67.6% (active)	23.5%	-43.8% (active)	-26.9% (active)	52.1%	-83.2% (active)	-22.4% (active)	-27.4% (active)	-15.7% (active)	-74.3% (active)	19%	41.9%	-14% (active)	79.1%	-70.3% (active)	38.1%		
Cn1c2ccccc2c2c3[nH]c(=O)[nH]c(=O)c3c3c4ccccc4n(C)c3c21	29.2%	56.1%	20%	46%	6.48% (active)	32.4%	69.6%	39.5%	78.1%	31.8%	24.2%	14.4%	-38.4% (active)	21.9%	29.3%	43%	22.5%	27.2%		
COc1ccc(-c2cc(-c3cccnc3)nc3sc4c(=O)n(-c5ccc(C)cc5)cnc4c23)cc1OC	101%	111%	102%	90.1%	98.5%	100%	101%	89.4%	104%	99%	94.2%	104%	74.9%	103%	94.2%	97.3%	97.9%	89.3%		
COc1ccc(S(=O)(=O)NCCNc2nccc(-c3c(-c4cccc([N+](=O)[O-])c4)nc4sccn34)n2)cc1	80%	76.1%	111%	82.9%	78%	66.4%	90.6%	99.3%	106%	102%	77.5%	74.8%		91.1%	63.6%	84%	88.6%	107%	91.6%	64.6%
COc1cc(NCCCCN=C(N)NC(N)=NC(C)C)c2ncccc2c1	127%	39.1%	-2.65% (active)	21.3%	154%	54.1%	113%	78.1%	25.2%	92.4%	122%	53.9%		50%	17%	77%	46.6%	86.4%	55.9%	22.9%
COc1ccc(C(=O)COc2ccc(/C=C3\Oc4ccc(Cl)cc4C3=O)cc2)cc1	107%	16.7%	115%	86.8%	101%	108%	92.7%	86.3%	89.9%	104%	103%	109%	88.8%	96.7%	78.8%	83.6%	92%	79.9%		
CCN(CC)CC(O)CNc1c2ccc([N+](=O)[O-])cc2nc2cc(OC)c(OC)cc12 (stereo unspecified)	-29.9% (active)	3.2% (active)	-82% (active)	-71.9% (active)	-43.4% (active)	-35.2% (active)	-8.54% (active)	-35.7% (active)	-33.5% (active)	-56.7% (active)	11.9%	-48.7% (active)	-94.6% (active)		-78.3% (active)	-77.6% (active)	-40.2% (active)	-11.9% (active)		-53.4% (active)
COc1ccc(S(=O)(=O)NCCNc2nccc(-c3c(-c4cccc(N)c4)nc4sccn34)n2)cc1	105%	88.9%	101%	104%	107%	99.7%	99.2%	110%	102%	102%	101%	93.5%		104%	98%	100%	98.4%	117%	108%	83.6%
Cc1ccc2c(c1)n([O-])c1cc(Cl)ccc1[n+]2=O	101%	78.8%	97.8%	80.9%	107%	108%	109%	107%	97.1%	99%	119%	112%	91.3%		107%	89%	129%	133%		93.6%
COc1ccc(-c2cn3c(ccc4ccccc43)n2)cc1	104%	94.7%	106%	83.3%	121%	101%	89.9%	90.5%	118%	112%	92.4%	108%		105%	78%	85.3%	95.1%	117%	99.3%	89.2%
COc1ccc(Cl)cc1Nc1nc(C(F)(F)F)ccc1C(=O)N/N=C/c1cccnc1	53.7%	36.1%	42.6%	49.3%	60.9%	48.9%	81.6%	45.9%	72.7%	52.9%	29.1%	49.6%	67.1%	40.4%	22.2%		36.3%	59.9%		43.7%
Cc1ccc(-c2nc(/C=N/Nc3cc(C)nc4ccc(Cl)cc34)c(C)o2)cc1	3.19% (active)	-10.9% (active)	-74.6% (active)	-83.9% (active)	-84.9% (active)	-52.7% (active)	17.1%	-77.7% (active)	107%	-14.2% (active)	-67.5% (active)	-77.9% (active)		-94.8% (active)	49.6%	31.7%	-80.3% (active)		-44.7% (active)	33.7%
Nc1cc2ccncc2c2ccccc12	75.4%	112%	97.6%	64.1%	81.5%	75.6%	69.3%	79.1%	103%	94.7%	75.1%	65.2%	116%	81.1%	76.9%		50.8%	103%		83.1%
CCOC(=O)c1cnc2ccc(Br)cc2c1Nc1cccc(S(=O)(=O)NC)c1	103%	100%	99.1%	95.4%	99.5%	94.9%	94.2%	98.2%	114%	114%	80.5%	101%		109%	96.6%	96.9%	93.6%	122%	100%	102%
C=CC[N+]1(CCO)CCN=C1CCCCCCCCCCCCC (stereo unspecified)	-90.4% (active)	-53.9% (active)	-61.9% (active)	-70.1% (active)	-55.3% (active)	-60.6% (active)	47.5%	-96.6% (active)	-80.3% (active)	-86.2% (active)	-74.5% (active)	-92.2% (active)	-78.3% (active)		-95% (active)	-96.5% (active)	-87.9% (active)	-69.5% (active)		-29.9% (active)

— PubChem BioAssay (NCI)
